Source: the supplement of paper PMC11732987, “Enantioselective OTUD7B fragment discovery through chemoproteomics screening and high-throughput optimisation” (Communications Chemistry, 2025)

Columns and labels:
Assay in all cases: log2 ratio of Biotin-Ahx-Ub-VS probe labelling (fragment/DMSO); higher = less target engagement (more negative = stronger competition), active = hit call of the paper (q ≤ 0.05, log2 ratio ≤ -1)
Conditions in all cases: compound concentration: 200 uM; treatment time: 3 h
USP34 = USP34 (UniProt Q70CQ2)
Method in brief: (§1)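 Average log2 ratios of fragment over vehicle were obtained by unpaired t-test from global-median-normalised Spectronaut label-free quantities. Proteins with ≥2 unique peptides were included. HEK293T lysate (495 µg per sample) was treated in triplicate with fragment at 200 µM or vehicle for 3 h, then with Biotin-Ahx-Ub-VS at 0.5 µM final for 1 h, and labelled DUBs were NeutrAvidin-enriched and run by diaPASEF LC-MS/MS.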

USP36 = target: T1, USP36 (UniProt Q9P275)
T1 sequence (whole entry): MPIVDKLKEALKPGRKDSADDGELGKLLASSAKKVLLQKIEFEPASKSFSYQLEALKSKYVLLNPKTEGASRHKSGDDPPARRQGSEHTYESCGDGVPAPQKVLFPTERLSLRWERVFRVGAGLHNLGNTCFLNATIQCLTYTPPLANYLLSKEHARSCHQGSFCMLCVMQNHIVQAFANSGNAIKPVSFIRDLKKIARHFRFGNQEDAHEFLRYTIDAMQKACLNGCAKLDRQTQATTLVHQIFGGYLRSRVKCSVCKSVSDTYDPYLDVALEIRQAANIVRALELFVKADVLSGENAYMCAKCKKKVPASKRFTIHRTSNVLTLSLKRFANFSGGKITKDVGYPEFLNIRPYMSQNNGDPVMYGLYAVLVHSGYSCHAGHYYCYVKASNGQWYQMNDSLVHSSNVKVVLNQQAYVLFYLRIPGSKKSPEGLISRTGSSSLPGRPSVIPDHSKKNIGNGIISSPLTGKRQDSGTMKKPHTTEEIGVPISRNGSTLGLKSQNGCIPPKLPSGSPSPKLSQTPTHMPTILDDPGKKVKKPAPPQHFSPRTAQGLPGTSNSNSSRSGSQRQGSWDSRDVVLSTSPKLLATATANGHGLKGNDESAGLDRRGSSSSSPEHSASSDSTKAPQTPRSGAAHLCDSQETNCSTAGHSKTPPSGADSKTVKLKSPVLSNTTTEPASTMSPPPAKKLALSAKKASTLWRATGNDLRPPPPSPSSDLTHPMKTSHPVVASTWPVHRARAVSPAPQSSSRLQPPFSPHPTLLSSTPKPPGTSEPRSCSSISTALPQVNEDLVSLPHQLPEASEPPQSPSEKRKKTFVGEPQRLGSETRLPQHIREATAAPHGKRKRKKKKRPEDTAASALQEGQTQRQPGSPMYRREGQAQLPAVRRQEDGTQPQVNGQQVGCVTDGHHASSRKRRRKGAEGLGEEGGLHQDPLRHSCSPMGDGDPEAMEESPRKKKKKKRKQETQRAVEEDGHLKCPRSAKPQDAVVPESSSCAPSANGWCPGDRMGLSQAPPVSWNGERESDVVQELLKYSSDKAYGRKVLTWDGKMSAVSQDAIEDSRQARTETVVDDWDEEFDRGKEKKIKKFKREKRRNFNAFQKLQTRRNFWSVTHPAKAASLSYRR
Method in brief: as §1

USP38 = target: T2, USP38 (UniProt Q8NB14)
T2 sequence (whole entry): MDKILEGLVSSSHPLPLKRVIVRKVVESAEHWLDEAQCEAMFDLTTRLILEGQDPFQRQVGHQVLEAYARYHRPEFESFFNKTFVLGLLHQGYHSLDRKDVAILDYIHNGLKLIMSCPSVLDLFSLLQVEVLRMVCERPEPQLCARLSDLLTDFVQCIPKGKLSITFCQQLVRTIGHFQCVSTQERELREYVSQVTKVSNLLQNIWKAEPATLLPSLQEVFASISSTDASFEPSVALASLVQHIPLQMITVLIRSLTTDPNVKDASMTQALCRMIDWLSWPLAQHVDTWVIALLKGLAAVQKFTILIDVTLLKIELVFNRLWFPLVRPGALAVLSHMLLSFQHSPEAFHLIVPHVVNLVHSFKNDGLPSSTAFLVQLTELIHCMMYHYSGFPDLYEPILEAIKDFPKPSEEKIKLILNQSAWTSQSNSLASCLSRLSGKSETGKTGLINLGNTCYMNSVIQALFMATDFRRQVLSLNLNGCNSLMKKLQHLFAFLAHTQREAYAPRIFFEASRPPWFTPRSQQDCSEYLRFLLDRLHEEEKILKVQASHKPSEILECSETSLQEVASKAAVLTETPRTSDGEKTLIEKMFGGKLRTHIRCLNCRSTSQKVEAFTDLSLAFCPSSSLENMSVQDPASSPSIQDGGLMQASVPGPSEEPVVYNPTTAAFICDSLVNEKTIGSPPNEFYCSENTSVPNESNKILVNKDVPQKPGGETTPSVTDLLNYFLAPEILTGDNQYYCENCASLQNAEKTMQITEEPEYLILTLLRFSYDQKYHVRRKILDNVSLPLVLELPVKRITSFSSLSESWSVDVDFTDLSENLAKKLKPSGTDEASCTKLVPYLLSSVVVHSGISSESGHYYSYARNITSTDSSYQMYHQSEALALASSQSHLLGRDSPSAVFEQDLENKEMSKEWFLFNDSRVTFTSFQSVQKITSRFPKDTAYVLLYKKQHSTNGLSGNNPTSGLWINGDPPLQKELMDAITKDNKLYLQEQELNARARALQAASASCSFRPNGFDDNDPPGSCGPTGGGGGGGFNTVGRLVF
Method in brief: as §1

USP39 = target: T3, USP39 (UniProt Q53GS9)
T3 sequence (whole entry): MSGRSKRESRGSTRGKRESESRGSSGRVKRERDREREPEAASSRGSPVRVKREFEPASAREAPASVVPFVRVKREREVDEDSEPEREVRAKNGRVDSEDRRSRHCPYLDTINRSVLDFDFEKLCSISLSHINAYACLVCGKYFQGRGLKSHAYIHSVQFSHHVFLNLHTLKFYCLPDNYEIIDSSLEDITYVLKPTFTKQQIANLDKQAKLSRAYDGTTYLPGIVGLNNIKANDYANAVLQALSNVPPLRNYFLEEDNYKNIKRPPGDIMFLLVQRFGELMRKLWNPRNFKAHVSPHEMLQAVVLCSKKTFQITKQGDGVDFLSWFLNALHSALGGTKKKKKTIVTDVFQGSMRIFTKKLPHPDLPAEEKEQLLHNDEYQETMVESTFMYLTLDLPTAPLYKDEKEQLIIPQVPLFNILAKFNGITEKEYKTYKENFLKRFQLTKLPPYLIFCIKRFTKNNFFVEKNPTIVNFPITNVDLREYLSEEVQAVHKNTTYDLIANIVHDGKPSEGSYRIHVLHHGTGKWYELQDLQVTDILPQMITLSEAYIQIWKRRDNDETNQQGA
Method in brief: as §1

USP4 = target: T4, USP4 (UniProt Q13107)
T4 sequence (whole entry): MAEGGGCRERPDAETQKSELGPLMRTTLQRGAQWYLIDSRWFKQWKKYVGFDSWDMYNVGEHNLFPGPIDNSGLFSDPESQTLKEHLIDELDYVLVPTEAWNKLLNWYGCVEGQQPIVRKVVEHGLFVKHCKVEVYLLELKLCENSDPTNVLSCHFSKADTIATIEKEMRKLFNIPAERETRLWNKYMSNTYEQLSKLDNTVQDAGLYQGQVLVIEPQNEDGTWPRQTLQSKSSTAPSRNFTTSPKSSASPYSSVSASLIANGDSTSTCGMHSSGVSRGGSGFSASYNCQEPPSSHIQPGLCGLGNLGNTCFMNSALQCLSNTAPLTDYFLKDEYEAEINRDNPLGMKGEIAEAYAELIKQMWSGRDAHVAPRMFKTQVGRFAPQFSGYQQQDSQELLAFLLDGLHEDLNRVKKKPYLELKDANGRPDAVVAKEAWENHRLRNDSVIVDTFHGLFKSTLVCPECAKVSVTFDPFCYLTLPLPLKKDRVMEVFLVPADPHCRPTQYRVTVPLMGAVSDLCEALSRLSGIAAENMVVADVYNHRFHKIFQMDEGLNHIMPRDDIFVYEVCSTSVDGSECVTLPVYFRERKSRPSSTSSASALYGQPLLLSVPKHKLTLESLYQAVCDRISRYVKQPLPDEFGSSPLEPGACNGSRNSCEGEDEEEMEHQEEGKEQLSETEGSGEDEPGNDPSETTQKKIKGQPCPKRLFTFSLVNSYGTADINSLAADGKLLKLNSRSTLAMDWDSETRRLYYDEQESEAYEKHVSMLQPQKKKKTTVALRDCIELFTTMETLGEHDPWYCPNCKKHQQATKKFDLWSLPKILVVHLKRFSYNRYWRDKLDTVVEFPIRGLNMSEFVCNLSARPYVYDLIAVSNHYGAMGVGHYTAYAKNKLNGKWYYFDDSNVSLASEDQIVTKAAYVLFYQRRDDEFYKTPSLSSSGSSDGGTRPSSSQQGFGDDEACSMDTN
Method in brief: as §1

Measured: log2 ratio of Biotin-Ahx-Ub-VS probe labelling

Chain of USP34 (Q70CQ2 whole entry, the tested form may be a part): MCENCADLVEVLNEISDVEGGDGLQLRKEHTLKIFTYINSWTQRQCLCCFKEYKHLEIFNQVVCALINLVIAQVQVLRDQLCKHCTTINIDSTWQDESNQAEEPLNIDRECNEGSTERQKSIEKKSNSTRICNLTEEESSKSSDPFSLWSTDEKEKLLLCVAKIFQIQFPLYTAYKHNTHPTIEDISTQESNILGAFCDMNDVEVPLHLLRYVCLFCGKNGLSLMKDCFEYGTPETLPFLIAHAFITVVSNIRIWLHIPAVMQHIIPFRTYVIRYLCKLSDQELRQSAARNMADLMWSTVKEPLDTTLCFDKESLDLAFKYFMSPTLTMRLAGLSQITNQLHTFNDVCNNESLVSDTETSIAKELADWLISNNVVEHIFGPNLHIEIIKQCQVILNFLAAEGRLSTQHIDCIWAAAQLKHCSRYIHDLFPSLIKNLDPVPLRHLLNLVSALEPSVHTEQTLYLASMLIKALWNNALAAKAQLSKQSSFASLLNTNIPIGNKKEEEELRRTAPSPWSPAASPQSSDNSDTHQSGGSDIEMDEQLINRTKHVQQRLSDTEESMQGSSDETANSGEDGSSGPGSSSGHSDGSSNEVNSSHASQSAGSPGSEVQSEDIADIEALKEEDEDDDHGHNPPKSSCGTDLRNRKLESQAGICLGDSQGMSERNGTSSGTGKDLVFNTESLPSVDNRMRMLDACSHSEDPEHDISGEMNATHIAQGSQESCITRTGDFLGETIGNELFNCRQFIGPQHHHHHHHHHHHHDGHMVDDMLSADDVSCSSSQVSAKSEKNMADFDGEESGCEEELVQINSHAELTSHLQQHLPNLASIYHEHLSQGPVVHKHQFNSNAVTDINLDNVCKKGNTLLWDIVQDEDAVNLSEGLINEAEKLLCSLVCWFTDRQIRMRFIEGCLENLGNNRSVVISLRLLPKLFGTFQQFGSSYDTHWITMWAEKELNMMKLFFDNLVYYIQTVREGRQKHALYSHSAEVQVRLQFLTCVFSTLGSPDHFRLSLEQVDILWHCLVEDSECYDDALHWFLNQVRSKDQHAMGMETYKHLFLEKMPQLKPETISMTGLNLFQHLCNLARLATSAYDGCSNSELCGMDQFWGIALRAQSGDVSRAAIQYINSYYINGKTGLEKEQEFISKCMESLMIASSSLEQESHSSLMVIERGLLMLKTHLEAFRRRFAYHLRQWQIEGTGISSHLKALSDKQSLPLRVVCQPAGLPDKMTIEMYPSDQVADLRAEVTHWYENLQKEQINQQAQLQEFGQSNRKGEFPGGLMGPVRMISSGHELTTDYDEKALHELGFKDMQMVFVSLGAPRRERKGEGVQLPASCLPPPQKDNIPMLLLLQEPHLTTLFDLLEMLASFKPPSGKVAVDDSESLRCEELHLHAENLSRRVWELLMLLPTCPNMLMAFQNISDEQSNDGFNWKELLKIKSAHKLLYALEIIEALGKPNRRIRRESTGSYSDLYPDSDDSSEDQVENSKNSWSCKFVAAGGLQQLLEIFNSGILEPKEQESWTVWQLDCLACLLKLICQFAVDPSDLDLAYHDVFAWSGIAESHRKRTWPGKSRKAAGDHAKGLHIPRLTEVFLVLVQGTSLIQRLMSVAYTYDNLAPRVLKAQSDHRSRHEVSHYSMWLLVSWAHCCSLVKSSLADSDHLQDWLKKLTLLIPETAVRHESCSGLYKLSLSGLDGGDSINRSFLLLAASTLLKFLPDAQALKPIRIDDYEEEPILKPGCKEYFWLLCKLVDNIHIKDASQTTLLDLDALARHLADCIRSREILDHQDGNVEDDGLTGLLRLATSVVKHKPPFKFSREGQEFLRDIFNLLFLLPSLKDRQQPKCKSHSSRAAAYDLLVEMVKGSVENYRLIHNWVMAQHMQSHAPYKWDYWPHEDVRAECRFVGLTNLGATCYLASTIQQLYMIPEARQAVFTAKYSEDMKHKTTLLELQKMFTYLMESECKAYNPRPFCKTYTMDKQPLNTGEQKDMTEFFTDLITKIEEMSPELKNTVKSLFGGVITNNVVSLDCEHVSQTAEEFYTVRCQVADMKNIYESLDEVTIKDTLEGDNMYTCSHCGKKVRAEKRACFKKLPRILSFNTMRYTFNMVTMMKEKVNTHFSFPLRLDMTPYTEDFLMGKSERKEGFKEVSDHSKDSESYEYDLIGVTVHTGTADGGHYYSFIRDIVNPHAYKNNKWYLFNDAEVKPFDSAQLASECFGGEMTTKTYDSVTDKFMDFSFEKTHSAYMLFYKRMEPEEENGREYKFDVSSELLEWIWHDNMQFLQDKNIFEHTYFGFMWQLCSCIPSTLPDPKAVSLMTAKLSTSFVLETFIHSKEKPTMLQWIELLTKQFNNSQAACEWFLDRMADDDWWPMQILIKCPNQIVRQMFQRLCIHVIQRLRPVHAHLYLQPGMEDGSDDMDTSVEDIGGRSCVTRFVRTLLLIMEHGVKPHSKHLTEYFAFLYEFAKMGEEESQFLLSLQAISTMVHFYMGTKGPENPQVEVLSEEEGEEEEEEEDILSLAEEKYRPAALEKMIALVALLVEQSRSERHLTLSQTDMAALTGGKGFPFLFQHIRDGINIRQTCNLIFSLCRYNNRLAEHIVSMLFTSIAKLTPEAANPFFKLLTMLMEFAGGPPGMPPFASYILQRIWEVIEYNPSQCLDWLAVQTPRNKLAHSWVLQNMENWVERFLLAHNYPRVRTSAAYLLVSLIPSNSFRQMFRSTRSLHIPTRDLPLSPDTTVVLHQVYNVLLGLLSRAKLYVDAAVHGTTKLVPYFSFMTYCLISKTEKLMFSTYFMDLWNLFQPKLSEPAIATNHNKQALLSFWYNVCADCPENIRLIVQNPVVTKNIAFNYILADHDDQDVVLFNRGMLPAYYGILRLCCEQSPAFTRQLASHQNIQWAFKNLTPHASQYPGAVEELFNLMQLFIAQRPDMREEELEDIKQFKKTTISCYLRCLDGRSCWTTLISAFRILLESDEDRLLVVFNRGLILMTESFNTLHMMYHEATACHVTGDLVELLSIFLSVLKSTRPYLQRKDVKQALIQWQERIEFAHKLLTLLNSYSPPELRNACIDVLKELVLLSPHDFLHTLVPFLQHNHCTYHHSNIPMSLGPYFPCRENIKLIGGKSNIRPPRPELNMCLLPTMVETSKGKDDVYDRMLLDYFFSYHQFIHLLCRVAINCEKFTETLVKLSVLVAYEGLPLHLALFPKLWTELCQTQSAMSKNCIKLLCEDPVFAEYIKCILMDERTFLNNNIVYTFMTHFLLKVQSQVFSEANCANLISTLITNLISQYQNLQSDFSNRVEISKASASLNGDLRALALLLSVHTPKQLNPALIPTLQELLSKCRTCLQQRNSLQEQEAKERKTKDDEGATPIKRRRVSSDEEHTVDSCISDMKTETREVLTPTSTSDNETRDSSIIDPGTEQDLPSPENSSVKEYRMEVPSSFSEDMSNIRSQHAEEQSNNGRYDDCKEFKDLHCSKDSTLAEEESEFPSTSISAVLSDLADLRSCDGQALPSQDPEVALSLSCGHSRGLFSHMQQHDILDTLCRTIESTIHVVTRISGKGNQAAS

Cc1ccn2cc(CNC(=O)CCl)nc2c1.Cl
inactive: USP34 -0.192 | USP36 -0.029 | USP38 -0.0421 | USP39 0.0111 | USP4 0.0609
